The test system of test [1] is Wnt5a (protein binding on small-molecule microarray). The test can be described thus: Wnt5a binders on small-molecule microarray, primary screen, biophysical, 635/667 nm fluorescence (AID 1142).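 Further: fluorescence read at 667 nm with signal to noise per printed feature.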 The note with it: 635 nm fluorescence, higher = more signal.
Test [2] is described as follows: cell viability in Huh7 cells, primary screen, cytotoxicity control for HCV replication inhibitor project, CellTiter-Glo luminescence, basal, 48 h (AID 1143).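 Further: Huh7 hepatoma cells carrying a hepatitis C replication reporter with no stimulus; test concentration not given here.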 The note with it: Huh7 HCV replicon, higher = more signal, called active from +8 up or from −8 down.
Test [3] is described as follows: P. aeruginosa biofilm formation inhibitors, primary screen, PAO1 strain, BacTiter-Glo luminescence, LB-PBS (AID 1144). To be noted: 12 h, higher = more signal.
Test [4] in a line: CREB reporter modulators without forskolin, primary screen, cell-based, PC12, CRE-LacZ reporter, unstimulated (AID 1145). The note with it: no forskolin, luminescence, 4.5 h, higher = more signal, called active from +8 up or from −8 down.
The nature of test [5]: CREB reporter modulators under forskolin, primary screen, cell-based, PC12, CRE-LacZ reporter, forskolin-stimulated (AID 1146).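 Further: PC12 cells with 6xCRE LacZ reporter stimulated by forskolin 10 µM; beta-galactosidase reporter signal reflecting CREB driven transcription.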 To be noted: luminescence, 4.5 h, higher = more signal, called active from +8 up or from −8 down.
The target of test [6] is Streptavidin (Streptomyces avidinii) (UniProt P22629). The test can be described thus: streptavidin binders on small-molecule microarray, primary screen, artefact control for SMM compound annotation, biophysical, 635/667 nm fluorescence (AID 1147).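 Further: signal reflects streptavidin binding to arrayed compounds as a control protein.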 To be noted: streptavidin binding, higher = more signal.
Chain of Streptavidin (Streptomyces avidinii) (P22629 whole entry, looked up): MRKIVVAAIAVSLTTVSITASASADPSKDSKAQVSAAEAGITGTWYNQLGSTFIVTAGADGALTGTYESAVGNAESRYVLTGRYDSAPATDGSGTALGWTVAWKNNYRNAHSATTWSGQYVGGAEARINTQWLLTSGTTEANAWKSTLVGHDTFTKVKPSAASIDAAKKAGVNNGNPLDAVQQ
Test [7] in a line: small-molecule binders of probe aInhba, primary screen, biochemical, small-molecule microarray, 635/667 nm fluorescence (AID 1148).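 Further: score merges 667nm spot fluorescence with signal-to-noise for antibody binding to printed compounds.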 To be noted: higher = more signal.
Test [8] deals with Torsin-1A (Homo sapiens) (UniProt O14656). The test can be described thus: torsin A binders from cell lysate, primary screen, small-molecule microarray, wild-type, 635/667 nm (AID 1149). To be noted: COS7 hTOR1A-WT lysate, 635 nm fluorescence, higher = more signal.
Chain of Torsin-1A (Homo sapiens) (O14656 whole entry, looked up): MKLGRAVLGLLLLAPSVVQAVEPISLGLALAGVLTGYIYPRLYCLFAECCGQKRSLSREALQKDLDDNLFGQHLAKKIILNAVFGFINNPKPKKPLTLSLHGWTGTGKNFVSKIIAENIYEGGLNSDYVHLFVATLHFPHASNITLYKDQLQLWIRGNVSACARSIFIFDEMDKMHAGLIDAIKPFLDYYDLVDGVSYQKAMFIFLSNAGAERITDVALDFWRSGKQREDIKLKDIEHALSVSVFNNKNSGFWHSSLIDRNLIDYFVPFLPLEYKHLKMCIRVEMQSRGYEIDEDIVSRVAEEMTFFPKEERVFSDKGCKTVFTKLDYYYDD
Test [9] has the same target. The test can be described thus: small-molecule binders of mutant TOR1A in lysate, primary screen, cell lysate, small-molecule microarray, COS7 lysate, 635/667 nm fluorescence (AID 1150).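 Further: score pools 667 nm emission and signal to noise measuring lysate protein binding.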 The note with it: COS7 hTOR1A mutant lysate, 635 nm fluorescence, higher = more signal.
Test [10] has as its system Sonic hedgehog protein (Shh). The test is described as follows: small-molecule binders of Shh protein, primary screen, biochemical, small-molecule microarray, 635/667 nm fluorescence (AID 1151).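 Further: Shh protein binding to compounds spotted on small-molecule microarray slides; score combines spot fluorescence intensity with signal-to-noise across triplicate slides.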 To be noted: small-molecule microarray binding, 635 nm fluorescence; higher = more signal.
Test [11] is described as follows: E. coli DRC41 culture turbidity changes, primary screen, E. coli filamentation inducer project, strain DRC41, OD650, 48 h (AID 1152).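 Further: E. coli MC1000 strain DRC41 lacking acrAB efflux pump and sulA.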 The note with it: E. coli DRC41 (acrAB sulA), higher = more signal, called active from +8 up or from −8 down.
The nature of test [12]: small-molecule binders of probe aLefty1, primary screen, biochemical, small-molecule microarray, 635/667 nm fluorescence (AID 1153).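 Further: score merges spot fluorescence with signal-to-noise ratio from the scanned slide images.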 To be noted: higher = more signal.
A short description of test [13]: PSAC antagonists in infected red cells, primary screen, cell-based, P. falciparum Indochina, OD700, 1 h (AID 1154). The note with it: P. falciparum Indochina infected RBC osmotic lysis, higher = more signal, called active from +8 up or from −8 down.
Test [14] is described as follows: PSAC antagonists in infected red cells, primary screen, cell-based, P. falciparum Indochina, OD700, 2 h (AID 1155).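 Further: lysis reports solute entry through the parasite surface anion channel PSAC; channel blockers reduce lysis of infected cells.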 To be noted: P. falciparum Indochina infected erythrocytes, osmotic lysis OD700; higher = more signal, called active from +8 up or from −8 down.
The nature of test [15]: osmotic lysis modulators in infected erythrocytes, primary screen, PSAC antagonist project, cell-based, P. falciparum Indochina, OD700, 3 h (AID 1156). To be noted: higher = more signal, called active from +8 up or from −8 down.
A short description of test [16]: PSAC antagonists in infected red cells, primary screen, cell-based, P. falciparum Indochina, OD700, 18 h (AID 1157). The note with it: P. falciparum Indochina infected erythrocytes, osmotic lysis OD700, 18 h; higher = more signal, called active from +8 up or from −8 down.
Test [17] is described as follows: modulators of S6 phosphorylation in cells, primary screen, cell-based, A549, cytoblot, luminescence, serum-stimulated (AID 1158).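 Further: serum-stimulated A549 lung adenocarcinoma cells; signal is phosphorylated S6 detected by cytoblot immunostaining with HRP secondary.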 To be noted: A549 phospho-S6 cytoblot, 5 h, higher = more signal.
For test [18], the target named is NADPH oxidase 2 (Homo sapiens) (UniProt P04839). The test is described as follows: NOX2-dependent H2O2 signal modulators, primary screen, NOX inhibitor project, cell-based, HEK293-NOX2, PMA-stimulated, Amplex Red fluorescence (AID 1159). Further: test concentration not given here. To be noted: 45 min, higher = more signal, called active from +8 up or from −8 down.
Chain of NADPH oxidase 2 (Homo sapiens) (P04839 whole entry, looked up): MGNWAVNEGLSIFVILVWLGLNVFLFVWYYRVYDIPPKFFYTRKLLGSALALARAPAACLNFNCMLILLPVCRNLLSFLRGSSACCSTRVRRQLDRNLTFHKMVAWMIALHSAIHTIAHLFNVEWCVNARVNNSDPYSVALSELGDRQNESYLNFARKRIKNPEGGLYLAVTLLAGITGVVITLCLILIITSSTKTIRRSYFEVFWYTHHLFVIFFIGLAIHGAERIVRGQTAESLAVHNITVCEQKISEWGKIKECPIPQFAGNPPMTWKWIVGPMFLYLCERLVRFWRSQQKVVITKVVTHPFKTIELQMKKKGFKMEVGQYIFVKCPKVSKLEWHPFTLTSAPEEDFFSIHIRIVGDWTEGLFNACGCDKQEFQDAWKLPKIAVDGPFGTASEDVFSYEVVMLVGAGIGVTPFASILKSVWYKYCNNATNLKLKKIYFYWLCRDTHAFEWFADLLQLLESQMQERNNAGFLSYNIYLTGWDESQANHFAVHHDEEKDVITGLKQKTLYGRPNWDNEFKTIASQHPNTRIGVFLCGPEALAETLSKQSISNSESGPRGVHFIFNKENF
In test [19] the target is NADPH oxidase 4 (Homo sapiens) (UniProt Q9NPH5). The test can be described thus: NOX4-dependent H2O2 signal modulators, primary screen, NOX inhibitor project, cell-based, HEK293-NOX4, tetracycline-induced, Amplex Red fluorescence (AID 1160). The note with it: 45 min, higher = more signal, called active from +8 up or from −8 down.
Chain of NADPH oxidase 4 (Homo sapiens) (Q9NPH5 whole entry, looked up): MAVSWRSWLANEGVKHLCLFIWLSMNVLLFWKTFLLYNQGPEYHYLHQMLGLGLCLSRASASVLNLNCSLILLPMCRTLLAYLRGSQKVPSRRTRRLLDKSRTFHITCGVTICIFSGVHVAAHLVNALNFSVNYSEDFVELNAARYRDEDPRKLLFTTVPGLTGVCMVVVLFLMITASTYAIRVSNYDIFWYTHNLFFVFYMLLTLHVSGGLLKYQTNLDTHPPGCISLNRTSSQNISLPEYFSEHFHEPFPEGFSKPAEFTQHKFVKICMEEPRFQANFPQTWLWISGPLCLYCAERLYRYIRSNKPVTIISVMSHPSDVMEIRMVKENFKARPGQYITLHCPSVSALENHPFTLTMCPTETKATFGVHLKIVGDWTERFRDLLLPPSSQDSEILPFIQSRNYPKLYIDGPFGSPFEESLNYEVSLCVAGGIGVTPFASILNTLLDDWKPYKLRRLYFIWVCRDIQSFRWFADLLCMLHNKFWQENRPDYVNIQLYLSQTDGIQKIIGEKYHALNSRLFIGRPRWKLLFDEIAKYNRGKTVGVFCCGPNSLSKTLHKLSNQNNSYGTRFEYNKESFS
Test [20] concerns the target NADPH oxidase 5 (Homo sapiens) (UniProt Q96PH1). The test is described as follows: NOX5-dependent H2O2 signal modulators, primary screen, NOX inhibitor project, cell-based, HEK293-NOX5, Amplex Red fluorescence (AID 1161). The note with it: HEK293-NOX5, ionomycin, 45 min, higher = more signal.

Calls of active or inactive are those of the source. Unless noted, how the calls were made is not given here.

Chain of NADPH oxidase 5 (Homo sapiens) (Q96PH1 whole entry, looked up): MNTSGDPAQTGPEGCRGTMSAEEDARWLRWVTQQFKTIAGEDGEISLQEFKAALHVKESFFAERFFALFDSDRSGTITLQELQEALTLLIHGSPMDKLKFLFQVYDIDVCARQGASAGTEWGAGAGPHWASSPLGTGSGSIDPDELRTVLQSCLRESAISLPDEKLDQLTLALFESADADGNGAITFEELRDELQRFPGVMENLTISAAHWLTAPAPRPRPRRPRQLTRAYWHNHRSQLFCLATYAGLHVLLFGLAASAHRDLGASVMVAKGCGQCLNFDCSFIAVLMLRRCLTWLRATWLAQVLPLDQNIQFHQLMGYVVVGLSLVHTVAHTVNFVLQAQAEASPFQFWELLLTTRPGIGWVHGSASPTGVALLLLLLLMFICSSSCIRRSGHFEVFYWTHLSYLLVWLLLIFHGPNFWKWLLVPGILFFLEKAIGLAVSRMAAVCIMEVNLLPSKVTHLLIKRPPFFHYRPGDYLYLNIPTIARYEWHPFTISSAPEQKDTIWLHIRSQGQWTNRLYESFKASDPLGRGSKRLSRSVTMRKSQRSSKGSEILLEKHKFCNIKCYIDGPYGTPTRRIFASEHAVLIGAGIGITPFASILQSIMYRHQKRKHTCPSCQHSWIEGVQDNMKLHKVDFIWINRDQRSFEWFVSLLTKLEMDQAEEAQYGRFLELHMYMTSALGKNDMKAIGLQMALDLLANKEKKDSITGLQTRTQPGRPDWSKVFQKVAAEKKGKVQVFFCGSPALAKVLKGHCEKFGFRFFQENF

For the molecule `O=C1[C@H]2[C@H]3[C@H](O)[C@H](O)CC(=NO[C@@H]4O[C@H](CO)[C@@H](O)[C@H](O)[C@H]4O)[C@@H]3CC[C@H]2C(=O)N1C[C@@H]1CCCO1`, the composite z-score is 0.185 in test [1]; 0.0066 in test [6]; -0.128 in test [7]; 0.339 in [8]; -0.0388 in [9]; 0.89 in [10]. The molecule further yielded a composite z-score in test [12] of -0.0462. The z-score was -2.92 (inactive) in test [2]; -0.131 (inactive) in test [3]; 0.885 (inactive) in test [4]; 0.0432 (inactive) in test [5]; -1.2 (inactive) in [11]; 0.377 (inactive) in test [13]. Besides, the z-score is -0.963 (inactive) in test [14]; 0.389 (inactive) in test [15]; -2.39 (inactive) in test [16]; 0.054 in test [17]; -2.04 (inactive) in [18]; -0.772 (inactive) in test [19]. In test [20], this molecule registered a z-score of -0.711.

Regarding `CC(=O)OC[C@H]1O[C@H](CC=NOC(C)CN2CCCc3nc(C)c(C)cc32)C=C[C@@H]1OC(C)=O` (stereo not given in full), the composite z-score in [1] was 0.417; in [6], -0.0656; in test [7], -0.0221; in test [8] it was 1.19; in test [9], -0.0919; in test [10] it was 1.1. The molecule also gave a composite z-score in [12] of -0.0222. Besides, the z-score in test [2] was 0.169 (inactive); in test [3], 0.649 (inactive); in test [4], -0.961 (inactive); in test [5], 0.0009 (inactive); in test [11], 0.134 (inactive); in test [13], 1.3 (inactive). The z-score in test [14] was 0.674 (inactive); in test [15], 0.594 (inactive); in test [16], 0.588 (inactive); in [17], -0.597; in test [18] it was -2.12 (inactive); in test [19], -2.2 (inactive). In test [20], this molecule registered a z-score of -0.898.

Regarding `C=CC[C@@H]1C=CC(ON=C(C)C)[C@@H](CO)O1` (stereo not given in full), the composite z-score is -0.174 in test [1]; 0.543 in test [6]; 0.0357 in test [7]; 0.193 in test [8]; -0.611 in [9]; -0.117 in test [10]. The same molecule gave a composite z-score in test [12] of -0.147. The z-score in test [2] was 0.28 (inactive); in [3], 0.0414 (inactive); in test [4], -1.13 (inactive); in test [5], -0.92 (inactive); in test [11] it was -1.85 (inactive); in [13], 0.42 (inactive). The z-score in test [14] is 0.81 (inactive); in test [15] it was -0.316 (inactive); in test [16] it was 0.195 (inactive); in test [17], -0.0323; in test [18], -0.202 (inactive); in test [19], -0.173 (inactive). Moreover, the z-score in test [20] amounted to 0.264.

On to `CC(C)CN1CCc2nc(-c3ccccc3)c3c(c2C1)CO[C@@H](C)C3`, for which the composite z-score in test [1] was 0.379; in test [6] it was 0.235; in test [7], 0.115; in [8] it was 0.0937; in test [9] it was 0.571; in test [10], 0.421. In test [12], this molecule came in with a composite z-score of 0.123. In addition, the z-score is -0.718 (inactive) in test [2]; -0.876 (inactive) in test [3]; 9.42 (active) in test [4]; -1.44 (inactive) in [5]; 0.696 (inactive) in [11]; 1.56 (inactive) in [13]. The z-score was 0.711 (inactive) in test [14]; 0.61 (inactive) in test [15]; 0.615 (inactive) in test [16]; 0.418 in test [17]; 2.18 (inactive) in [18]; -2.08 (inactive) in [19]. Further, the z-score in test [20] is 0.551.

Take `C=CCOCC1CN2[C@@H](CC[C@@H](C)[C@@H]2c2ccc(Br)cc2)C(=O)O1` (stereo not given in full): the composite z-score in test [1] was -0.234; in [6], 0.0804; in test [7], -0.367; in test [8] it was 0.318; in test [9] it was 0.499; in test [10], 0.257. This molecule came in with a composite z-score in [12] of -0.147. Moreover, the z-score was -0.0112 (inactive) in test [2]; 1.1 (inactive) in test [3]; 0.829 (inactive) in [4]; -0.0565 (inactive) in test [5]; 0.298 (inactive) in test [11]; 0.517 (inactive) in test [13]. The z-score in test [14] was 0.456 (inactive); in test [15], -1.14 (inactive); in test [16], 0.247 (inactive); in test [17], -0.665; in [18] it was 0.286 (inactive); in test [19], -0.604 (inactive). Moreover, in test [20], the z-score is -2.74.

These data come from PubChem BioAssay.
